# Active and inactive are the calls of the source.
# How the values were obtained:
# [1] = binders of probe aFSTL3 on microarray, primary screen, stem cell growth factor project, biochemical, small-molecule microarray, fluorescence 635/667 (AID 1064); conditions: higher = more signal;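 also: measures binding of the biotinylated anti-FSTL3 antibody to printed compounds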
# [2] = binders from COS7 lysate, DM2A8 probe, primary screen, torsin A project, cell lysate, small-molecule microarray, fluorescence 635/667 (AID 1065); conditions: higher = more signal, COS7 lysate expressing mutant human TOR1A
# [3] = binders of probe aFGF2 on microarray, primary screen, stem cell growth factor project, biochemical, small-molecule microarray, fluorescence 635/667 (AID 1067); conditions: higher = more signal;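 also: measures binding of biotinylated aFGF2 protein to printed compounds on slides; z-score merges feature fluorescence and signal-to-noise across triplicate slides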
# [4] = binders of probe aFGF10 on microarray, primary screen, stem cell growth factor project, biochemical, small-molecule microarray, fluorescence 635/667 (AID 1071); conditions: higher = more signal;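 also: score merges 667 nm spot intensity and signal to noise from triplicate slides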
# [5] = molecular target: Neurogenic locus notch homolog protein 2 (Homo sapiens) (UniProt Q04721); test: Notch2 binders on small-molecule microarrays, primary screen, biochemical, small-molecule microarray, 635 nm fluorescence, stem cell growth factors (AID 1073); conditions: Notch2 binding, higher = more signal
# Chain of Neurogenic locus notch homolog protein 2 (Homo sapiens) (Q04721 whole entry, looked up, canonical isoform): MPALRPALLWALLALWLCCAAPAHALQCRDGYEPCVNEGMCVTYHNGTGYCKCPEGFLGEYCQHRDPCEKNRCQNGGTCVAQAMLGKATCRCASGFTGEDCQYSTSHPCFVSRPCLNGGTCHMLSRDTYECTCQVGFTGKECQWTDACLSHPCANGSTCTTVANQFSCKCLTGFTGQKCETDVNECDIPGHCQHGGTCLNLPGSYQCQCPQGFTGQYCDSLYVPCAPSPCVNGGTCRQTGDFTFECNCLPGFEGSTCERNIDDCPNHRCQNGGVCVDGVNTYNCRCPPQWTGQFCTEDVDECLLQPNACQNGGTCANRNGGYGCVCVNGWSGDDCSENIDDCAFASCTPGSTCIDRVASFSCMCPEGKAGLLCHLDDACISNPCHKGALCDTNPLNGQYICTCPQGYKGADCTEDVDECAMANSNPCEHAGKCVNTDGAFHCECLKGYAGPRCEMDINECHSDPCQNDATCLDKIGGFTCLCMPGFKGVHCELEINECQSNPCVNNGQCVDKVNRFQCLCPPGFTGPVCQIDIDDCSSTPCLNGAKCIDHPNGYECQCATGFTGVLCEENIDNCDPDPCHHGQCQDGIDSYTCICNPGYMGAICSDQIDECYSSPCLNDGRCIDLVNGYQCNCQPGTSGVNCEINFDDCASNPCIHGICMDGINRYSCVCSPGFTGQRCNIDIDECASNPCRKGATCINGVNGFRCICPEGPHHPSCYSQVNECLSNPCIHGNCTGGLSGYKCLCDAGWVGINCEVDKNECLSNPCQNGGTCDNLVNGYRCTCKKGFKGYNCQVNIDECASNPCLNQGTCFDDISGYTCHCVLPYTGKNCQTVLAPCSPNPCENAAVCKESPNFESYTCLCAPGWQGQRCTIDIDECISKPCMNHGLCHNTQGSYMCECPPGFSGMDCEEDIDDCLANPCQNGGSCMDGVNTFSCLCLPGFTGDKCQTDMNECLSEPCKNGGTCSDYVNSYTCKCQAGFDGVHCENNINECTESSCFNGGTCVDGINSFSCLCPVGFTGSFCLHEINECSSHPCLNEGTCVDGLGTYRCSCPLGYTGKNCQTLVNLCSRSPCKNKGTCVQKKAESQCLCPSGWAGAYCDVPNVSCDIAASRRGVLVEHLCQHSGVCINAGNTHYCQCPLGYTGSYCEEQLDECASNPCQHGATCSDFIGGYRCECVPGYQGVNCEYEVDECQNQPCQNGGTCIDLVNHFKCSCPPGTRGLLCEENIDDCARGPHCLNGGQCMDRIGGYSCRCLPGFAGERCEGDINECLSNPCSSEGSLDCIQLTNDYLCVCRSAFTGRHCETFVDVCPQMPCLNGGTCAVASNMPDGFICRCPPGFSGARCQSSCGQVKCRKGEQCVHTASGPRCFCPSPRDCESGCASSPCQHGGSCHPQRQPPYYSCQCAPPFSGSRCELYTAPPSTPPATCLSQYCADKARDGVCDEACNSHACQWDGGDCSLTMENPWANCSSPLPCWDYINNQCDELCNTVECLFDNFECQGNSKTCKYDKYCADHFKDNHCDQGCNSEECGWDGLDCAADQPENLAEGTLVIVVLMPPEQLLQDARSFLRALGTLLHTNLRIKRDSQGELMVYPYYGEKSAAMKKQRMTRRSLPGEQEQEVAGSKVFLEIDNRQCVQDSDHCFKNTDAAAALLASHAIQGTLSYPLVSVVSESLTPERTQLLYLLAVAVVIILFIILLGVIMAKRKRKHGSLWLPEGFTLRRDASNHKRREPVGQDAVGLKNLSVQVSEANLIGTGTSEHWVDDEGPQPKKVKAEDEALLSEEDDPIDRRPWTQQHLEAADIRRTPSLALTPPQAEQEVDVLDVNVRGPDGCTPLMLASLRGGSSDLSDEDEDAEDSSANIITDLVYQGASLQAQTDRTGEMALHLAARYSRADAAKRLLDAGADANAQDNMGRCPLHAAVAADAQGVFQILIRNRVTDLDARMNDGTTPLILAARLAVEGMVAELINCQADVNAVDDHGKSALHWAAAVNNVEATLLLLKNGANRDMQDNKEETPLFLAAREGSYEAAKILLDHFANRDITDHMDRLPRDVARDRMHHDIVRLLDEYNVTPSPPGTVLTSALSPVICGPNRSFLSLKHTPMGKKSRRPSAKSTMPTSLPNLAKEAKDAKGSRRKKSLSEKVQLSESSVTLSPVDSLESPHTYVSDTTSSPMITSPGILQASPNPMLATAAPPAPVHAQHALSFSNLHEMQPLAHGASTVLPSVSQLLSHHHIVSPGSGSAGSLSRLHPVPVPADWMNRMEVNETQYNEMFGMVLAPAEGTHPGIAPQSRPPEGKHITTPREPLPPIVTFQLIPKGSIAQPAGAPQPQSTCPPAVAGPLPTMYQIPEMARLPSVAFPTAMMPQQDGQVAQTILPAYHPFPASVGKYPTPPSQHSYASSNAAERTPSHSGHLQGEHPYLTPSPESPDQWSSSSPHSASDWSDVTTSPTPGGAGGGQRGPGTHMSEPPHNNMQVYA
# [6] = molecular target: Pro-neuregulin-1, membrane-bound isoform (Homo sapiens) (UniProt Q02297); test: NRG1 binders on small-molecule microarrays, primary screen, psychiatric disease protein project, biochemical, small-molecule microarray, fluorescence 635/667 (AID 1075); conditions: NRG1 binding, 635 nm fluorescence, higher = more signal;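 also: score combines 667 nm spot fluorescence with signal to noise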
# Chain of Pro-neuregulin-1, membrane-bound isoform (Homo sapiens) (Q02297 whole entry, looked up, the tested form may be a part, canonical isoform): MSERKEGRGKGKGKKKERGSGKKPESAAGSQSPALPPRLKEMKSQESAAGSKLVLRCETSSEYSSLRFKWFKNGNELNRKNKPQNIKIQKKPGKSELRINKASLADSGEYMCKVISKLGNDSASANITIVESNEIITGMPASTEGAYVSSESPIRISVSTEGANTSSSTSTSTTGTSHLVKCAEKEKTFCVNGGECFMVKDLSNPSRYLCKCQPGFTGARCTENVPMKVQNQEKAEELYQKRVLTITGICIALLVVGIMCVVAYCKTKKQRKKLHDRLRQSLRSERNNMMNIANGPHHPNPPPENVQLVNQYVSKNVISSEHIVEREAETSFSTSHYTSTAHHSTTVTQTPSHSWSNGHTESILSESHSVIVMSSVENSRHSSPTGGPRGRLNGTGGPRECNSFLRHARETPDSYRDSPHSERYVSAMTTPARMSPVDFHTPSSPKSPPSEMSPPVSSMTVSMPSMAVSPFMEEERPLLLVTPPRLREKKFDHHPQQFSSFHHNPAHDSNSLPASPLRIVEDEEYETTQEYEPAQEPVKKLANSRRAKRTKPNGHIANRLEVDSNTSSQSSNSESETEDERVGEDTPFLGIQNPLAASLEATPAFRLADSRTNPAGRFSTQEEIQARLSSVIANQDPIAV
# [7] = system: Neuregulin-1 EGF-like domain; test: binders of neuregulin-1 EGF-like domain, primary screen, biochemical, small-molecule microarray, 635 nm fluorescence (AID 1081); conditions: small-molecule microarray binding, higher = more signal;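 also: binding of the protein to compounds printed on small-molecule microarray slides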
# [8] = FRG1 promoter luciferase signal modulators, primary screen, FRG1 inhibition for FSHD, cell-based, C2C12 myotubes, firefly/Renilla luciferase, luminescence (AID 1084); conditions: higher = more signal, called active from +8 up or from −8 down
# [9] = binders of probe aFST on microarray, primary screen, stem cell growth factor project, biochemical, small-molecule microarray, fluorescence 635/667 (AID 1086); conditions: higher = more signal;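 also: score merges 667 nm fluorescence with signal-to-noise of each printed compound spot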
# [10] = binders of probe aHhip on microarray, primary screen, stem cell growth factor project, biochemical, small-molecule microarray, fluorescence 635/667 (AID 1087); conditions: higher = more signal;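 also: score merges spot fluorescence at 667nm with spot signal to noise ratio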
# [11] = system: PRMT1 (protein arginine N-methyltransferase 1); test: PRMT1 binders on small-molecule microarrays, primary screen, biochemical, small-molecule microarray, 635 nm fluorescence (AID 1088); conditions: small-molecule microarray binding, higher = more signal;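 also: binding of Prmt1 protein to compounds spotted on small-molecule microarray slides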
# [12] = yeast growth modulation, basal conditions, primary screen, YJM789 clinical isolate, OD600, 24 h (AID 1089);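 also: growth of clinical yeast isolate S. cerevisiae YJM 789 seeded 1000 cells per well; test concentration not given here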; conditions: S. cerevisiae YJM789 growth, higher = more signal, called active from +8 up or from −8 down
# [13] = fission yeast growth modulation, primary screen, strain 972, OD600, 24 h, no modulator (AID 1090);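 also: basal condition with compound alone and no growth modifier present; test concentration not given here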; conditions: S. pombe 972 growth, higher = more signal, called active from +8 up or from −8 down
# [14] = S. cerevisiae growth modulation with rapamycin, primary screen, strain BY4716, OD600, 96 h (AID 1091); conditions: higher = more signal, called active from +8 up or from −8 down; also: test concentration not given here
# [15] = molecular target: Torsin-1A-interacting protein 2 (Homo sapiens) (UniProt Q8NFQ8); test: LULL1 binders on small-molecule microarray, primary screen, cell lysate, human LULL1 lysate, 635/667 nm fluorescence (AID 1092); conditions: hLULL1 lysate binding, 635 nm fluorescence, higher = more signal;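 also: probe is lysate of COS7 cells overexpressing human LULL1; score merges per-feature 667 nm fluorescence with signal-to-noise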
# Chain of Torsin-1A-interacting protein 2 (Homo sapiens) (Q8NFQ8 whole entry, looked up): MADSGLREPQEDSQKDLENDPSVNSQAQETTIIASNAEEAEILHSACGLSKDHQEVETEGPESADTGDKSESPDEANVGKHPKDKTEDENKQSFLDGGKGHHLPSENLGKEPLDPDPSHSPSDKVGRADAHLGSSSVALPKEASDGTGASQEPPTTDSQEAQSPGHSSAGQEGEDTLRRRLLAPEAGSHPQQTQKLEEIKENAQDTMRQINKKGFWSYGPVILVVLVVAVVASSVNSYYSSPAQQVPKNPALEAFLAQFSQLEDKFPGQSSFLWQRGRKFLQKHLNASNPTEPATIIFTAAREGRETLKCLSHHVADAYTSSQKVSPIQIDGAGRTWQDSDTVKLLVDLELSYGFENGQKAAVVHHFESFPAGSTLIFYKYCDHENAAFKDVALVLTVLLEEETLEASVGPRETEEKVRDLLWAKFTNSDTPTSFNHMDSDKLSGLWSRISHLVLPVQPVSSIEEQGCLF
# [16] = E. coli growth modulation, two-sided OD650, primary screen, E. coli filamentation project, strain DRC41, 24 h (AID 1093); conditions: OD650, 24 h, higher = more signal, called active from +8 up or from −8 down;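 also: MC1000 strain lacking acrAB efflux and sulA so SOS filamentation is blocked; test concentration not given here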
# [17] = small-molecule microarray binders of probe aLefty2, primary screen, biochemical, biotinylated probe, 635/667 nm fluorescence (AID 1094); conditions: higher = more signal;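 also: score merges spot fluorescence near 667 nm with spot signal-to-noise ratio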
# [18] = system: Noggin (protein binding on small-molecule microarray); test: Noggin binders on small-molecule microarray, primary screen, biochemical, 635/667 nm fluorescence (AID 1095); conditions: 635 nm fluorescence, higher = more signal;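 also: score merges 667 nm feature fluorescence with signal to noise over triplicate slides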
# [19] = molecular target: Neurogenic locus notch homolog protein 3 (Homo sapiens) (UniProt Q9UM47); test: NOTCH3 binders on small-molecule microarray, primary screen, biochemical, 635/667 nm fluorescence (AID 1096); conditions: NOTCH3 binding, 635 nm fluorescence, higher = more signal
# [20] = small-molecule microarray binders of probe aEGFR, primary screen, biochemical, biotinylated probe, 635/667 nm fluorescence (AID 1097); conditions: higher = more signal;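 also: probe is a biotinylated anti-EGFR antibody binding compounds printed on slides; score combines fluorescence near 667 nm and signal to noise of each spot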
SMILES,composite z-score [1],composite z-score [2],composite z-score [3],composite z-score [4],composite z-score [5],composite z-score [6],composite z-score [7],z-score [8],composite z-score [9],composite z-score [10],composite z-score [11],z-score [12],z-score [13],z-score [14],composite z-score [15],z-score [16],composite z-score [17],composite z-score [18],composite z-score [19],composite z-score [20]
COC(=O)c1c2oc(c1C(=O)OC)C(=O)N1CCC[C@H]1Cn1nncc1CN(Cc1ccccc1)C(=O)N[C@H](CO)CC2,1.31,0.0712,-0.0597,0.627,0.201,0.655,0.803,-0.606 (inactive),-0.152,-0.353,0.97,0.955 (inactive),-0.086 (inactive),0.613 (inactive),0.983,1.24 (inactive),-0.116,0.743,0.2,0.471
CCOC(=O)C1=CC[C@@H](c2ccccc2)N(S(=O)(=O)c2ccc(C)cc2)[C@H]1C=Cc1ccccc1,0.162,-0.0855,-0.04,0.694,0.471,0.941,0.918,-3.49 (inactive),0.47,0.0373,0.238,0.403 (inactive),2.4 (inactive),1.46 (inactive),2.32,-0.812 (inactive),-0.0146,-0.452,0.258,-0.0828
O=c1cccc(-c2ccc(F)cc2)o1,-0.227,-0.0321,-0.0455,0.255,0.607,-0.219,1.08,0.855 (inactive),0.552,0.643,0.777,-1.28 (inactive),-0.0295 (inactive),-0.313 (inactive),-0.326,-0.428 (inactive),-0.0591,0.245,0.784,0.132
Cc1c(NC(=O)/C(C#N)=C/c2ccccc2Cl)c(=O)n(-c2ccccc2)n1C,-0.183,0.0711,-0.009,0.0417,0.935,0.888,1.12,0.311 (inactive),1.27,-0.139,0.315,-1.06 (inactive),-1.76 (inactive),-0.4 (inactive),3.03,0.245 (inactive),-0.158,0.0603,0.259,0.0092
CCN(CC)c1ccc(N2CC=CC34O[C@@H]5C=CCCOC(=O)C5[C@H]3C(=O)N(CCO)[C@@H]4C2=O)cc1 (stereo not given in full),0.171,-0.981,-0.18,-0.463,-0.894,-0.684,1.52,-0.329 (inactive),-0.209,-0.137,-1.15,-0.562 (inactive),-1.07 (inactive),-0.315 (inactive),-0.66,0.701 (inactive),-0.235,-1.42,-0.477,-0.201
